From PubChem BioAssay
Most compounds without a hit are left out; they make up all but 19% or so of the library.
HT1080 IDH1KD tx = toxicity to HT-1080 IDH1 knockdown cells (counter line); HT-1080 IDH1 knockdown viability, ATP luminescence, 48 h; Potency, µM (titrated, usually from 46.1 µM), most hits filed as cytotoxic; 360,000 compounds, 2% hits; AID 686971
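CellTiter-Glo luminescence after 48 h compound exposure at 37 degrees C of IDH1-knockdown HT-1080 cells in 5% FBS RPMI. %Activity scaled between DMSO wells and cell-free media wells, with curves fitted and assigned curve classes.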
HT1080NT lethal = kills 2HG-producing HT-1080-NT fibrosarcoma cells; HT-1080-NT fibrosarcoma viability, CellTiter-Glo ATP luminescence, 48 h; Potency, µM (series often up to 46.1 µM), actives largely listed as cytotoxic; 360,000 compounds, 1.6% hits; AID 686970;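 further: NT is the 2HG producing partner of a matched IDH1 knockdown line; nearly all actives have a fitted effect of over 55% in size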
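750 cells/well, RPMI + 5% FBS; 2 h settle, compound pin-transfer, 48 h at 37 degrees C. CellTiter-Glo 10 min RT, luminescence. Normalized to DMSO and media-only wells.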
ELG1 repair inh = inhibitors of ELG1-dependent DNA repair in HEK293T cells; AID 504467; HEK293T ELG1-luciferase reporter, luminescence, 16 h; DNA damage induced by 5-fluorouridine; Potency, µM (titrated, usually from 46.1 µM), hits mostly inhibitors; 330,000 compounds, 2.3% hits; further: nearly all actives have a fitted effect of over 55% in size
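5-Fluorouridine DNA damage + compound/DMSO, 2,000 cells/well, 16 h, 37 °C/5% CO2. ONE-Glo, 30 min RT, luminescence. Readout = decrease in reporter signal.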
DT40 TDP1 no CPT = qHTS for Inhibitors of human tyrosyl-DNA phosphodiesterase 1 (TDP1): qHTS in cells in absence of CPT | 420,000 compounds, 15% hits | DT40 Tdp1-/- hTDP1 cells, no CPT, ATP luminescence, 48 h | AID 686978, 2013 | Potency, µM (doses to about 46.2 µM), usual class: inhibitors; further: nearly all actives have a fitted effect of over 55% in size
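Seeded 400 DT40-hTDP1 cells/well (vehicle DMSO, no 20 nM CPT); pinned compounds; ≥48 hr at 37 °C; CellTiter-Glo luminescence as viability measure.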
TDP1 cell CPT = DT40-hTDP1 cell growth loss with CPT; chicken DT40 Tdp1-/-;hTDP1 cells + 20 nM CPT, ATP luminescence, 48 h; 420,000 compounds, 12% hits; Potency, µM (series often up to 46.2 µM), actives largely listed as inhibitors; further: nearly all actives have a fitted effect of over 55% in size
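Chicken DT40 Tdp1-/- cells stably complemented with human TDP1 were seeded at 400 cells/well in medium containing 20 nM camptothecin, exposed to pin-transferred compounds, and grown at 37 °C for at least 48 hr. Viability was read as ATP luminescence.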
IL-1B inflam inh = blocks inflammasome-driven IL-1 beta release; THP-1 LPS/ATP IL-1B secretion, AlphaLISA, 16 h; active compounds read low; activity change, % at 57.5 µM; 360,000 compounds, 4.7% hits; AID 743279; in the data active means activity change below about -50%; inconclusive means mostly about -30% to -49%
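THP-1 cells pretreated 1 hr with compounds (up to 57.5 uM final), then stimulated with LPS (250 ng/mL final) plus ATP (1.25 mM final); secreted IL-1B measured by AlphaLISA after 16 hr, decreased signal indicating inhibition.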
Hits are given with their value; n = inactive; u = inconclusive; x = no result shown; [ ] = remark or other dose. Unless noted, the call rests on the fitted dose curve; in most records, active means well fitted curve in the direction sought with a large enough effect; inconclusive means small, poorly fitted or top-dose-only effect, or another doubt; inactive means no such curve, though single readings can be large; an effect the other way counts as inactive or inconclusive.

SMILES	HT1080 IDH1KD tx	HT1080NT lethal	ELG1 repair inh	DT40 TDP1 no CPT	TDP1 cell CPT	IL-1B inflam inh
C=CCN(CC=C)Cc1cc(=O)oc2cc(C)c(C)cc12	n	n	x	u	u	n
N#Cc1cc(C(=O)c2cc(F)ccc2O)cn(Cc2ccccc2)c1=O	n	n	n	u	n	n
CCOC(=O)CCc1c(C)c2ccc(OCC(=O)N(CC)CC)c(C)c2oc1=O	n	n	18.4µM	u	n	n
Cc1cccc2nc(CNC(=O)CN3Cc4cc(Cl)ccc4OC(C)C3)cn12 (stereo not given)	x	x	x	5.8µM	4.11µM	x
Cc1ccc(C(=O)Nc2ccc3c(c2)nc(CCNC(=O)c2ccco2)n3C)cc1	n	n	u	n	n	n
COc1ccc(CN(C(=O)Nc2cc(C)ccc2C)C2CCN(C(C)=O)CC2)cc1	x	x	x	u	n	x
CCOc1ccccc1NC(=O)c1nn(C)c2c1CSc1ccccc1-2	x	x	x	18.4µM	u	x
CCCCCCn1c(=O)n2n(c1=O)C[C@]1(OC(=O)NCc3ccco3)CN(S(=O)(=O)c3ccc(C)cc3)C[C@]1(O)C2	n	n	x	26µM	u	n
Cc1cc(=O)[nH]c(N/N=C/c2ccc(OC(=O)c3ccco3)cc2)n1	n	n	n	n	n	n
CCN(CC)S(=O)(=O)c1ccc(/C=C/C(=O)OCC(=O)N(C)C)cc1	n	n	n	n	n	n
CC(=O)Nc1ccc(N2CCCCC2)c(C(=O)Nc2cccc(C)c2)c1	u	n	u	9.2µM	u	n
CCOC(=O)c1c(C)n(C)c2ccc(OCC(O)CNCCc3ccccc3)cc12 (stereo not given)	n	n	u	u	u	-60
CC(C)Cn1c(SCC(=O)N2CCCCC2)nc2ccccc2c1=O	n	n	u	25.9µM	u	n
Cc1cccc(Nc2nc(N)nc(CN3CCN(c4ccccc4F)CC3)n2)c1	n	u	x	u	n	n
CCN(CC)S(=O)(=O)c1cc(NC(=O)CSCc2c(C)noc2C)ccc1C	n	n	u	u	u	n
O=C(COc1ccccc1)NC(NC(=S)Nc1ccccc1O)C(Cl)(Cl)Cl (stereo not given)	u	n	n	n	u	n
CN(C)c1ccc(O)c2c1CC1CC3[C@@H](N(C)C)C(=O)C(C(N)=O)C(=O)[C@]3(O)C(=O)C1C2=O (stereo not given in full)	x	x	n	4.1µM	6.5µM	n
CCNC(=O)C1(C)CCCN(C(=O)c2ccc(F)c(C)c2)C1 (stereo not given)	n	u	x	n	n	n
COCCCn1cn[nH]c1=S	n	n	n	15µM	u	n
COC(=O)c1ccccc1NC(=S)NC(NC(=O)COc1ccccc1)C(Cl)(Cl)Cl (stereo not given)	n	n	n	n	n	-77
CCOc1cc(N2CCOCC2)c(OCC)cc1NC(=O)CN1C(=O)NC(CC)(c2ccc(F)cc2)C1=O (stereo not given)	n	n	x	n	n	n
COc1ccc(/C=N/NC(=O)CCn2c3ccccc3c3ccccc32)cc1OC	n	n	n	u	n	n
Cc1cccc(N2CCN(C(=O)c3cn(C4CCCCC4)c(=O)c4c3c3ccccc3n4C)CC2)c1C	x	x	x	16µM	u	x
COc1ccc(CCNC(=O)C2CCN(Cc3nc(-c4ccccc4C)oc3C)CC2)cc1OC	u	u	u	16µM	23µM	n
CCOC(=O)c1c(C)n(C)c2c(C)cc(O)c(OC(=O)CC)c12	n[9.24 µM]	n	n	u	7.31µM	n
SMILES	HT1080 IDH1KD tx	HT1080NT lethal	ELG1 repair inh	DT40 TDP1 no CPT	TDP1 cell CPT	IL-1B inflam inh
CC(C)(C)OC(=O)[C@H](CCCCN)NC(=O)c1nc[nH]c1C(=O)N[C@@H](CCCCN)C(=O)OC(C)(C)C	n	n	n	n	n	n
COc1ccc(NC(=O)c2cnc(SC)nc2C)c(OC)c1	n	n	n	n	n	u
COC(=O)C[C@@H]1CC[C@H](NC(=O)c2ccc3c(c2)OCO3)[C@@H](CO)O1	n	n	x	n	n	n
COc1ccc(NS(=O)(=O)c2cccc(C(=O)N/N=C/c3ccccn3)c2)cc1	n	n	n	n	n	n
Oc1ccccc1C1=Nc2nc3ccccc3n2C(c2ccccc2)C1 (stereo not given)	n	n	u	18µM	21µM	n
COc1ccc(-c2cc(-c3ccccc3)n[nH]2)c(O)c1	n	n	u	n	n	-93
COc1ccc(NC(=O)C2CCCN(S(=O)(=O)c3cn(C)cn3)C2)cc1Cl (stereo not given)	x	x	x	n	n	x
